Bioassay records: PubChem BioAssay, National Center for Advancing Translational Sciences (NCATS)
An excerpt weighted towards active compounds, which were near 7.8% of everything screened.
HCV inh = inhibitors of hepatitis C virus infection | Potency, µM (highest dose often 41.8 µM), usual class: inhibitors | Huh7.5.1 HCVcc-Cre infection, luciferase reporter, 44 h | 3.4% of 340,000 active; active means well fitted inhibition curve with a large enough effect; inconclusive means small, poorly fitted or top-dose-only effect, or another doubt; inactive means no such curve, though single readings can be large or run the other way
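Seed cells (1,000/well) for 4 h; treat with compound and infect with HCVcc-Cre, moi about 0.5. Incubate 44 h, then detect luciferase activity.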
HCMV antiviral = human cytomegalovirus inhibition; HFF cells, HCMV-luciferase reporter, 72 h; hits give low values; activity change, negative = inhibition, % at 57.5 µM; 4.5% of 410,000 active; AID 1259415; in the data active means activity change below about -60%; inconclusive means no clear call, values can overlap the other calls; inactive means above about -39%
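HFF cells seeded 16 h at 37C, treated with compounds, infected with luciferase-reporter HCMV at MOI 1 PFU/cell; luciferase read at 72 h post infection, normalized to buffer-only and Salinomycin controls.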
MARV entry inh = blocks Marburg virus binding to or entry into cells; AID 540276; Marburg virus pseudotyped entry inhibition, cell reporter; 1.8% of 300,000 active; Potency, µM (highest dose often 37.8 µM), usual class: inhibitors; calls by dose curve; tested in HEK293 cells
VACV Venus inh = vaccinia inhibition (Venus reporter). Vaccinia virus Venus reporter expression, fluorescence. Potency, µM (top dose mostly 36.5 µM), hits mostly inhibitors. 0.46% of 330,000 active. AID 720580; calls by dose curve; tested in A549 cells; further: nearly all actives have a fitted effect of over 30% in size
Vaccinia mCherry = inhibitors of vaccinia virus infection (mCherry reporter signal); AID 720579; Potency, µM (titrated, usually from 36.5 µM), actives largely listed as inhibitors; Vaccinia virus mCherry reporter infection, fluorescence; 0.63% of 310,000 active; calls by dose curve; tested in A549 cells; further: nearly all actives have a fitted effect of over 35% in size
Lassa entry inh = blocks Lassa virus binding to or entry into cells. 1.2% of 300,000 active. Potency, µM (doses to about 37.9 µM), usual class: inhibitors. Lassa virus pseudotype entry inhibition, cell reporter. AID 540256; calls by dose curve; tested in HEK293 cells; further: nearly all actives have a fitted effect of over 50% in size
A number is an active result; 0 = inactive; ? = inconclusive; - = no result shown; ! = repeats disagree; [ ] = another dose, or the depositor's remark.

SMILES | HCV inh | HCMV antiviral | MARV entry inh | VACV Venus inh | Vaccinia mCherry | Lassa entry inh
Cc1ccc(C)c(OCC(=O)Nc2ccc3c(c2)OCO3)c1C | 11µM | 0 | ? | ? | 0 | ?
O=[N+]([O-])c1ccc(/C=N/n2c(CO)nc3ccccc32)s1 | 10µM | -68.9 | ? | 3.98µM | 5.01µM | 0
CCCOC(=O)CSC1=C(C#N)[C@H](c2ccccc2OC)[C@H](C#N)C(=O)N1 | - | - | 0 | - | - | -
CCOC(=O)c1ccccc1NC(=O)CSc1ccc(-c2ccccn2)nn1 | ? | 0 | - | - | - | -
O=C(CN1CCCC1)N/N=C/c1c(O)ccc2ccccc12 | 7.9µM | 0 | - | - | - | -
Cc1ccc(SC[C@H](C)CN2CC[C@H](O)CCC2=O)cc1 | - | - | - | 0 | 0 | -
COc1cccc(NC(=O)CCN2CCN(c3ccccc3)CC2)c1 | - | -75 | 0 | 0[7.34 µM] | 0[7.34 µM] | ?
Cc1ccc(Nc2cc(C)nc3ccc(C)cc23)cc1 | ? | 0 | 11µM | ? | ? | ?
CC(=O)Nc1ccc(NC(=O)c2ccc(CSc3ccccc3)o2)cc1 | 0 | 0 | 0 | 0 | 0 | 0
CC(=O)C1=C(C)N(Cc2ccccc2)C(=O)N[C@H]1c1ccc(Br)cc1 | - | - | 0 | - | - | -
CC(C)C[C@H](NC(=O)c1nc[nH]c1C(=O)NCCCCCNC(=O)OC(C)(C)C)C(=O)OC(C)(C)C | 0 | 0 | - | ? | 0 | -
CCOC(=O)c1c(CN(CC)CC)n(-c2ccccc2)c2ccc(O)cc12 | 0 | 0 | ? | 0 | ? | 0
CCOc1ccc(N2CC(NC(=O)c3ccc(Cl)cc3)CC2=O)cc1 (centres undefined) | - | 0 | - | 0 | 0 | 0
CCN(CC)S(=O)(=O)c1ccc(NN=C2CCN(C)CC2)c([N+](=O)[O-])c1 | 0 | 0 | 0 | 0 | 0 | ?
CCN1CCN(Cc2ccc(NC(=O)c3cc(NC(=O)c4cncc(-c5cccs5)c4)cc(OC)c3)cc2C(F)(F)F)CC1 | ? | -102 | - | ? | ? | -
CN1CCN(CCCNC(=O)c2ccc(/C=C3\Sc4ccccc4N(Cc4ccc(F)cc4)C3=O)cc2)CC1 | ? | -67.4 | - | - | - | -
Cc1cccc(OCC(=O)Nc2ccc3c(c2)OCO3)c1C | ? | 0 | 0 | 0 | 0 | 0
O=C(NCCc1ccccn1)c1cccc(S(=O)(=O)N2CCc3ccccc32)c1 | ? | 0 | 0 | 0 | 0 | 0
Cc1ccc(S(=O)(=O)CC(=O)N2CCN(c3cccc(C(F)(F)F)c3)CC2)cc1 | 0 | 0 | 0 | 0 | 0 | 0
Cc1cccc(C)c1Cn1c(C)c(C(=O)NCc2ccc([N+](=O)[O-])cc2)sc1=O | - | 0 | - | ? | ? | -
COc1ccccc1N1CCN(C(=O)Cn2ncc3c(=O)oc4ccccc4c32)CC1 | - | 0 | 0 | 0 | 0 | 0
O=C(CSc1nc(-c2cccs2)cc(C(F)(F)F)n1)Nc1cc(OCC(F)(F)C(F)F)cc([N+](=O)[O-])c1 | 3.5µM | 0 | ? | 0 | 0 | ?
Cc1c(/C(O)=C2/C(=O)C(=O)N(Cc3cccnc3)C2c2cccs2)cnn1-c1ccccc1 (centres undefined) | 0 | 0 | 0 | 0 | 0 | 0
Cc1noc(C)c1S(=O)(=O)Nc1ccc2c(c1)C(=O)N([C@H](C)CO)C[C@H](C)[C@@H](CN(C)C(=O)NC(C)C)O2 | ? | 0 | - | 0 | 0 | -
CO[C@H]1[C@H](NC(=O)c2ccsc2)c2ccccc2C12CCN(Cc1cnn(C)c1C)CC2 | - | - | - | 0 | 0 | -
SMILES | HCV inh | HCMV antiviral | MARV entry inh | VACV Venus inh | Vaccinia mCherry | Lassa entry inh
COc1ccc(N2C(=O)C(CC(=O)Nc3ccc(F)cc3)N(CCC3=CCCCC3)C2=O)cc1 (centres undefined) | - | 0 | 0 | 0 | 0 | 0
COc1ccc(CN2CC[C@H]3C=CC[C@@H](C(=O)N4CCN(c5ccccc5)CC4)[C@H]3C2=O)cc1OC | - | - | - | 0 | 0 | -
Cn1nc(-c2ccccn2)nc2c(=O)n(C)c(=O)nc1-2 | 2µM | -100.6 | - | - | - | -
COc1cc(NC(C)CCCNC(C)C)c2ncccc2c1OC (centres undefined) | ? | -81.5 | 0 | 0 | 0 | 0
COc1ccccc1N1CCN(CCCCCCOc2ccc(F)cc2)CC1 | ? | ? | 18µM | 0 | 0 | ?
COc1cccc(C(=O)Nc2ccc3nc(SCC(=O)N4CCc5ccccc54)sc3c2)c1 | - | 0 | 0 | 0 | 0 | 0
CCc1cccc(NC(=O)c2cc3c(=O)[nH]c4ccccc4c3n2C)c1 | - | -66 | 0 | 0 | 0 | 0
CN(C)CCCNC(=O)/C(=C\c1ccc(-c2ccc(Br)cc2)o1)NC(=O)c1ccccc1 | ? | ? | ? | 13µM | 11µM | ?
Cc1nn(C)c(C)c1N1C(=O)c2cccc3c(Br)ccc(c23)C1=O | ? | -74 | 0 | 0 | 0 | 0
Cc1ccc(CNC(=O)C(=O)NCC(c2cccnc2)N2CCN(c3ccccc3F)CC2)cc1 (centres undefined) | - | -72 | - | ? | ? | ?
CCCc1ccc(OCC(=O)Nc2sc(C(=O)OCC)c(C)c2C(=O)OCC)cc1 | - | ? | - | 0 | 0 | 0
COc1ccc2oc(-c3ccc(C)c(NC(=O)c4ccc(N5CCOCC5)c([N+](=O)[O-])c4)c3)nc2c1 | 0 | -81 | 0 | - | - | 0
CC(C)N1CCN(C(=O)c2cnn(-c3nccc(-c4ccc5c(c4)OCO5)n3)c2-c2ccco2)CC1 | - | - | - | 0 | ? | -
COc1ccc(Cl)cc1-c1ccc2c(c1)COCC(=O)N2C | - | 0 | - | - | - | -
O=C(Nc1cccc(-n2cccn2)c1)C1CCCN(Cc2cc3ccccc3[nH]2)C1 (centres undefined) | ? | 0 | ? | 0 | 13µM | ?
CCCc1nc2ccccc2c(C(=O)OCC(=O)N2CCc3ccccc32)c1CC | 8.9µM | 0 | ? | 0 | 0 | ?
Cc1cccc2sc(N(CCCN(C)C)C(=O)COc3ccccc3)nc12 | - | 0 | - | 0 | 0 | 0
NC(=O)CC(NC(=O)Cc1ccc(Br)cc1)c1ccc(NCc2ccc(F)cc2)c([N+](=O)[O-])c1 (centres undefined) | 11µM | 0 | - | 0 | 0 | -
O=C(Nc1ccc2nc(SCC(=O)N3CCc4ccccc43)sc2c1)c1ccc(Cl)cc1 | - | -93 | 0 | 0 | ? | ?
Cc1ccc(C)c(CN2C[C@H](Sc3nc4ccccc4[nH]3)C[C@H]2C(=O)N2CCCN(C)CC2)c1 | - | - | - | 0 | 0 | -
Cc1c(C(=O)N(C)CC2CCCN(C)C2)cnn1-c1nccc(-c2ccco2)n1 (centres undefined) | - | - | - | 0 | 0 | -
C=CCn1c(C)cc(C(=O)CSc2nc3ccccc3[nH]2)c1C | 6.3µM | -92 | ? | - | - | 4.6µM
CC(=O)N1CCN(c2ccc(NC(=O)c3ccc(N4CCCC4)c([N+](=O)[O-])c3)cc2Cl)CC1 | 10µM | -71 | ? | 0 | ? | ?
